# In PubChem BioAssay (NCI):
# The panel holds about 83,000 compounds, 20% with a hit somewhere; the sample as a whole holds those more often.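 Compound tested at a single concentration for 48 hours in 96-well plates; a percent growth value below 10 was scored as active.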 Activity calls are given as the source filed them.
# Tested on: SK-MEL-2 melanoma
# Test: NCI-60 one-dose screen, 48 h (100 = growth as untreated, 0 = no growth, -100 = all killed)
# Settings: 10 µM unless noted
row,SMILES,growth
1,Cc1ccc(/C=N/NC(N)=S)s1,102% (inactive)
2,Cc1cc(=O)n(Nc2ccccc2)c(O)c1C#N,96.4% (inactive)
3,CN(C)c1ccc(O)c2c1CC1CC3C(N(C)C)C(=O)C(C(N)=O)=C(O)C3(O)C(=O)C1=C2O (stereo not given),17.6% (inactive)
4,C/C(=N\N=C(/C)c1cccc([N+](=O)[O-])c1)c1cccc([N+](=O)[O-])c1,90.8% (inactive)
5,O=C1Nc2ccccc2/C1=C\c1ccccc1O,107% (inactive)
6,CCOC(=O)Nc1nccs1,111% (inactive)
7,CCNC(=O)Oc1ccc[nH]c1=O,107% (inactive)
8,Cc1nc(C)c(C(=O)O)cc1C(=O)O,114% (inactive)
9,CC(=O)OCC1OC(n2cnc3c(=S)nc(N)[nH]c32)C(OC(C)=O)C1OC(C)=O (stereo not given),95.2% (inactive)
10,CC(CO)(CO)C(=O)O,108% (inactive)
11,CCOC(=O)CNC,117% (inactive)
12,CC(c1ccccc1)N(C)C (stereo not given),84% (inactive)
13,COC1CC(OC(=O)c2ccc([N+](=O)[O-])cc2)C(COC(=O)c2ccc([N+](=O)[O-])cc2)O1 (stereo not given),127% (inactive)
14,O=[N+]([O-])c1c(Cl)ncnc1Cl,110% (inactive)
15,COc1ccc2c(Cl)cc(NC(=O)Nc3c(C)cccc3C)nc2c1,106% (inactive)
16,CC(=O)c1cccc(O)c1,103% (inactive)
17,Cc1ccc(C)c2c1CCC2=O,122% (inactive)
18,N#Cc1ccc(OC(=O)Nc2cc(Cl)cc(Cl)c2)cc1,-42.5% [100 µM] (active)
19,COC(CCCl)c1ccc(Cl)cc1 (stereo not given),83.5% (inactive)
20,COc1ccc(C2CCCCC2=O)cc1 (stereo not given),119% (inactive)
